The panel holds about 83,000 compounds, 20% with a hit somewhere; the sample as a whole holds those more often.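 Single-concentration screen, 48 h exposure, 96-well plates. Endpoint: percent growth. Below 10 = active.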 The source made the active and inactive calls.
Assays:
Assay in all cases: NCI-60 one-dose screen, 48 h (100 = growth as untreated, 0 = no growth, -100 = all killed)
Conditions in all cases: 10 µM unless noted
SK-MEL-2 melanoma = system: SK-MEL-2 melanoma
SN12C renal = system: SN12C renal
UO-31 renal = system: UO-31 renal
TK-10 renal = system: TK-10 renal
ACHN renal = system: ACHN renal
CAKI-1 renal = system: CAKI-1 renal
A498 renal = system: A498 renal
CCRF-CEM leukemia = system: CCRF-CEM leukemia
MOLT-4 leukemia = system: MOLT-4 leukemia
SR leukemia = system: SR leukemia
RPMI-8226 leukemia = system: RPMI-8226 leukemia
OVCAR-8 ovarian = system: OVCAR-8 ovarian
OVCAR-5 ovarian = system: OVCAR-5 ovarian
OVCAR-4 ovarian = system: OVCAR-4 ovarian
SK-OV-3 ovarian = system: SK-OV-3 ovarian
IGROV1 ovarian = system: IGROV1 ovarian
OVCAR-3 ovarian = system: OVCAR-3 ovarian
HS 578T breast = system: HS 578T breast
NCI/ADR-RES ovarian = system: NCI/ADR-RES ovarian

Measured: growth

N#Cc1cccc(NC(=O)c2oc3ccccc3c2-c2cnn(-c3ccccc3)c2)c1
active: CCRF-CEM leukemia -21.3% [50 µM] | MOLT-4 leukemia -5.03% [50 µM] | SR leukemia 3.02% [50 µM] | RPMI-8226 leukemia -16.2% [50 µM]
inactive: SK-MEL-2 melanoma 88.1% [50 µM] | SN12C renal 78.3% [50 µM] | UO-31 renal 59% [50 µM] | TK-10 renal 88.2% [50 µM] | ACHN renal 80.6% [50 µM] | CAKI-1 renal 63.2% [50 µM] | A498 renal 89.5% [50 µM] | OVCAR-8 ovarian 76.4% [50 µM] | OVCAR-5 ovarian 83.8% [50 µM] | OVCAR-4 ovarian 89.1% [50 µM] | SK-OV-3 ovarian 78% [50 µM] | IGROV1 ovarian 92.6% [50 µM] | OVCAR-3 ovarian 104% [50 µM] | HS 578T breast 89.3% [50 µM] | NCI/ADR-RES ovarian 77.2% [50 µM]

O=S(=O)(Nc1cc(Br)c(O)c2ccccc12)c1ccc(F)cc1
active: MOLT-4 leukemia -40.3% | OVCAR-8 ovarian 3.09% | OVCAR-4 ovarian -97.5% | OVCAR-3 ovarian -0.424% | NCI/ADR-RES ovarian 4.65%
inactive: SK-MEL-2 melanoma 87.8% | SN12C renal 49.3% | UO-31 renal 48.5% | TK-10 renal 123% | ACHN renal 71.2% | CAKI-1 renal 80.5% | A498 renal 89.9% | CCRF-CEM leukemia 11% | SR leukemia 11.6% | RPMI-8226 leukemia 27.2% | OVCAR-5 ovarian 113% | SK-OV-3 ovarian 99.7% | IGROV1 ovarian 81.4% | HS 578T breast 98.3%

COc1ccc(NC(=O)c2sc3nc(C)c(C(=O)/C=C/c4cccc(OC)c4)cc3c2N)cc1
active: CCRF-CEM leukemia 7.32% | SR leukemia 5.9% | RPMI-8226 leukemia -22.9% | OVCAR-3 ovarian -18.4%
inactive: SK-MEL-2 melanoma 42.9% | SN12C renal 19.7% | UO-31 renal 27.1% | TK-10 renal 82.2% | ACHN renal 52.3% | CAKI-1 renal 32.9% | A498 renal 14.3% | MOLT-4 leukemia 33.1% | OVCAR-8 ovarian 11.6% | OVCAR-5 ovarian 59.6% | OVCAR-4 ovarian 69.1% | SK-OV-3 ovarian 91.8% | IGROV1 ovarian 11% | HS 578T breast 36.8% | NCI/ADR-RES ovarian 19.5%

COc1cc(-c2cc(-c3ccc(N(C)C)cc3)nc(N3CCC(O)CC3)c2C#N)cc(OC)c1OC
inactive: SN12C renal 26.4% | TK-10 renal 14.9% | ACHN renal 15.1% | A498 renal 26.3% | CCRF-CEM leukemia 26.6% | SR leukemia 13.4% | OVCAR-8 ovarian 16.4% | OVCAR-5 ovarian 20.6% | OVCAR-4 ovarian 50.8% | SK-OV-3 ovarian 35.3% | HS 578T breast 17% | NCI/ADR-RES ovarian 14.9%
active: SK-MEL-2 melanoma -54.2% | UO-31 renal -45.1% | CAKI-1 renal -22.6% | RPMI-8226 leukemia -5.93% | IGROV1 ovarian 7.25% | OVCAR-3 ovarian -14.6%

CN(C)C1CCN(Cc2ccc(NC(=O)c3cncc(C#Cc4cnc(N)c5ncccc45)c3)cc2C(F)(F)F)CC1
inactive: SK-MEL-2 melanoma 79.9% | SN12C renal 93.1% | UO-31 renal 89.3% | TK-10 renal 128% | CAKI-1 renal 78.4% | A498 renal 85.2% | MOLT-4 leukemia 24.7% | RPMI-8226 leukemia 60.9% | OVCAR-5 ovarian 123% | SK-OV-3 ovarian 103% | IGROV1 ovarian 112% | HS 578T breast 44.9%
active: ACHN renal -90.9% | CCRF-CEM leukemia 4.13% | SR leukemia 1.15% | OVCAR-8 ovarian -25.4% | OVCAR-4 ovarian -14.7% | NCI/ADR-RES ovarian -63.9%

COc1ccc(C(=O)Nc2ncc(Cc3cccc(Cl)c3)s2)cc1OC
active: SK-MEL-2 melanoma 8.92% | A498 renal 0.53% | OVCAR-3 ovarian 7.51%
inactive: SN12C renal 39.9% | TK-10 renal 38.5% | ACHN renal 16.8% | CAKI-1 renal 12.8% | CCRF-CEM leukemia 17.3% | MOLT-4 leukemia 29.2% | SR leukemia 17% | RPMI-8226 leukemia 21.3% | OVCAR-8 ovarian 35.6% | OVCAR-5 ovarian 49.3% | OVCAR-4 ovarian 60.2% | SK-OV-3 ovarian 34.9% | IGROV1 ovarian 40.2% | HS 578T breast 30.9% | NCI/ADR-RES ovarian 20.9%

COc1cc2oc(-c3cccc(NC(=O)c4cccc(Br)c4)c3)cc(=O)c2c(OC)c1OC
inactive: SK-MEL-2 melanoma 54% | SN12C renal 54.2% | UO-31 renal 36.8% | TK-10 renal 65.5% | ACHN renal 44.1% | CAKI-1 renal 51.4% | A498 renal 46.6% | CCRF-CEM leukemia 30.3% | MOLT-4 leukemia 41.7% | SR leukemia 43.2% | RPMI-8226 leukemia 25.5% | OVCAR-8 ovarian 34.8% | OVCAR-5 ovarian 87.7% | OVCAR-4 ovarian 58.7% | SK-OV-3 ovarian 92.5% | IGROV1 ovarian 58.8% | OVCAR-3 ovarian 66.5% | HS 578T breast 47.1% | NCI/ADR-RES ovarian 53.1%

C=C1C(=O)O[C@H]2[C@H]1CC/C(COC(=O)N[C@H]1C[C@H](O[C@H]3C[C@](O)(C(=O)CO)Cc4c(O)c5c(c(O)c43)C(=O)c3c(OC)cccc3C5=O)O[C@@H](C)[C@H]1O)=C\CC[C@@]1(C)O[C@@H]21
active: CCRF-CEM leukemia -18.2% | MOLT-4 leukemia -5.6% | SR leukemia 5.44% | RPMI-8226 leukemia -24.2% | OVCAR-3 ovarian -8.47%
inactive: SK-MEL-2 melanoma 85.5% | SN12C renal 34.9% | UO-31 renal 83.1% | TK-10 renal 64.9% | ACHN renal 88.9% | CAKI-1 renal 61.7% | A498 renal 70.5% | OVCAR-8 ovarian 66% | OVCAR-5 ovarian 96.4% | OVCAR-4 ovarian 62.5% | SK-OV-3 ovarian 107% | IGROV1 ovarian 56.7% | HS 578T breast 73% | NCI/ADR-RES ovarian 100%

C=C1CC[C@@H]2[C@](C)(COC(C)=O)[C@H](OC(C)=O)CC[C@@]2(C)[C@@H]1CC(Sc1ccccc1)C1=CCOC1=O (stereo not given in full)
active: SK-MEL-2 melanoma -1.66% | SN12C renal 1.3% | ACHN renal -13.7% | CCRF-CEM leukemia -5.24% | MOLT-4 leukemia -3.93% | SR leukemia 2.9% | RPMI-8226 leukemia -4.72% | OVCAR-3 ovarian -84.2%
inactive: UO-31 renal 35.6% | TK-10 renal 11.4% | CAKI-1 renal 90.6% | A498 renal 86.3% | OVCAR-8 ovarian 11.9% | OVCAR-4 ovarian 100% | SK-OV-3 ovarian 57.7% | IGROV1 ovarian 25.2% | HS 578T breast 54.2% | NCI/ADR-RES ovarian 10.1%

O=C1Nc2ccccc2/C1=C\c1nc(-c2ccccc2)n2ccccc12
inactive: SK-MEL-2 melanoma 94.2% | SN12C renal 96.2% | UO-31 renal 79.8% | TK-10 renal 84.2% | ACHN renal 71.1% | CAKI-1 renal 76.5% | A498 renal 119% | CCRF-CEM leukemia 84.1% | MOLT-4 leukemia 88.1% | SR leukemia 101% | RPMI-8226 leukemia 81.9% | OVCAR-8 ovarian 95.5% | OVCAR-5 ovarian 90.6% | OVCAR-4 ovarian 73.7% | SK-OV-3 ovarian 81% | IGROV1 ovarian 67% | OVCAR-3 ovarian 115% | HS 578T breast 118% | NCI/ADR-RES ovarian 93.9%

COc1ccc(C(=S)N2CCN(c3ccccc3Cl)CC2)cc1OC
inactive: SK-MEL-2 melanoma 101% | SN12C renal 100% | TK-10 renal 108% | ACHN renal 97.2% | CAKI-1 renal 91.8% | A498 renal 94.6% | CCRF-CEM leukemia 123% | SR leukemia 39.9% | RPMI-8226 leukemia 117% | OVCAR-8 ovarian 105% | OVCAR-5 ovarian 95.2% | SK-OV-3 ovarian 120% | IGROV1 ovarian 105% | OVCAR-3 ovarian 104% | HS 578T breast 99.4% | NCI/ADR-RES ovarian 108%

O=C1/C(=C/c2ccccc2Br)COc2ccc(O)c(O)c21
active: SN12C renal -67.6% | UO-31 renal -92.1% | ACHN renal -44.9% | CCRF-CEM leukemia 1.62% | MOLT-4 leukemia 2.79% | RPMI-8226 leukemia 1.07% | OVCAR-8 ovarian 9.72% | IGROV1 ovarian -19.4% | OVCAR-3 ovarian 8.7% | NCI/ADR-RES ovarian 7.97%
inactive: SK-MEL-2 melanoma 48.8% | TK-10 renal 29.5% | CAKI-1 renal 22.2% | A498 renal 116% | SR leukemia 14.7% | OVCAR-5 ovarian 31.4% | OVCAR-4 ovarian 48.2% | SK-OV-3 ovarian 74.7% | HS 578T breast 25.2%

C=C(C)[C@@H]1CC[C@]2(C(=O)O)CC[C@]3(C)[C@H](CC[C@@H]4[C@@]5(C)C[C@@H](Cc6cn(CCO[C@@H]7O[C@H](COC(C)=O)[C@H](OC(C)=O)[C@H](OC(C)=O)[C@H]7OC(C)=O)nn6)[C@H](O)C(C)(C)[C@@H]5CC[C@]43C)[C@@H]12
inactive: SK-MEL-2 melanoma 67.2% | SN12C renal 70.3% | UO-31 renal 81.6% | TK-10 renal 79.3% | ACHN renal 86% | CAKI-1 renal 73.2% | A498 renal 70.3% | CCRF-CEM leukemia 69.2% | MOLT-4 leukemia 50.6% | SR leukemia 48.2% | RPMI-8226 leukemia 38.3% | OVCAR-8 ovarian 77.8% | SK-OV-3 ovarian 80.8% | IGROV1 ovarian 59.3% | OVCAR-3 ovarian 67% | HS 578T breast 51.9% | NCI/ADR-RES ovarian 91.8%

Cn1c(O)c(C=NCCN=Cc2c(O)n(C)c(=O)n(C)c2=O)c(=O)n(C)c1=O
inactive: SK-MEL-2 melanoma 120% | SN12C renal 95.6% | UO-31 renal 84.7% | TK-10 renal 116% | ACHN renal 101% | CAKI-1 renal 94.4% | A498 renal 127% | RPMI-8226 leukemia 80.6% | OVCAR-8 ovarian 103% | OVCAR-5 ovarian 83.7% | OVCAR-4 ovarian 112% | SK-OV-3 ovarian 107% | IGROV1 ovarian 106% | OVCAR-3 ovarian 102% | HS 578T breast 112% | NCI/ADR-RES ovarian 104%
active: CCRF-CEM leukemia 7.42% | MOLT-4 leukemia -46.6% | SR leukemia -21.9%

O=C(NNc1nccc(Nc2ccc(S(=O)(=O)Nc3ccncc3)cc2)n1)c1ccccc1
inactive: SK-MEL-2 melanoma 106% | SN12C renal 107% | UO-31 renal 93.9% | TK-10 renal 95.3% | ACHN renal 104% | CAKI-1 renal 92.8% | A498 renal 103% | CCRF-CEM leukemia 111% | MOLT-4 leukemia 96.7% | SR leukemia 87.6% | RPMI-8226 leukemia 95.6% | OVCAR-8 ovarian 99.4% | OVCAR-5 ovarian 101% | OVCAR-4 ovarian 106% | SK-OV-3 ovarian 107% | IGROV1 ovarian 102% | OVCAR-3 ovarian 100% | HS 578T breast 110% | NCI/ADR-RES ovarian 85.4%

N#C/C(=C/c1ccc([N+](=O)[O-])cc1)n1nnc2cc(F)c(F)cc21
inactive: SK-MEL-2 melanoma 75.6% | SN12C renal 61.1% | UO-31 renal 64.7% | TK-10 renal 24.5% | ACHN renal 36.2% | CAKI-1 renal 71.2% | A498 renal 75.3% | CCRF-CEM leukemia 15.1% | MOLT-4 leukemia 38.6% | OVCAR-8 ovarian 37.5% | OVCAR-5 ovarian 108% | OVCAR-4 ovarian 86.5% | SK-OV-3 ovarian 116% | IGROV1 ovarian 73.6% | OVCAR-3 ovarian 30.6% | HS 578T breast 80.6% | NCI/ADR-RES ovarian 76.2%
active: SR leukemia 2.33% | RPMI-8226 leukemia -18.7%

— PubChem BioAssay (NCI)
